{"source": "PubChem BioAssay AID720517", "about": "(National Center for Advancing Translational Sciences (NCATS), 2013)", "note": "Records with an inconclusive call do not appear. Calls of active or inactive are those of the source. Calls follow the shape of the dose curve; as a rule, active = well fitted activation curve with a large enough effect; inconclusive = small, poorly fitted or top-dose-only effect; inactive = flat fitted curve, though single readings scatter."}
{"assay": "qHTS for Inhibitors of Cell Surface uPA Generation: FP59 Counterscreen for Cherry-picked Compounds", "conditions": "FP59 anthrax toxin cytotoxicity counterscreen, cells; series mostly up to 115 µM"}
{"molecule": "O=P1(NCCCl)OCCCN1CCCl", "note": "(stereo not given)", "outcome": "inactive"}
{"molecule": "Cc1ccccc1O", "outcome": "inactive"}
{"molecule": "FC(F)(F)Oc1ccc(NC2=NCCCS2)cc1", "outcome": "inactive"}
{"molecule": "O=c1[nH]c(=O)n(CCc2ccccc2)c(O)c1C=NC1CC1", "outcome": "inactive"}
{"molecule": "COc1ccc(-c2nn(CCC#N)cc2C(=O)Nc2ccccc2)cc1OC", "outcome": "inactive"}
{"molecule": "c1cncc(C2CCCCN2)c1", "note": "(stereo not given)", "outcome": "inactive"}
{"molecule": "CCCCCn1c(=O)c(C(=O)Nc2ccccn2)c(O)c2ccccc21", "outcome": "inactive"}
{"molecule": "O=C(c1ccc(F)c([N+](=O)[O-])c1)N1CC2CC(C1)c1cccc(=O)n1C2", "note": "(stereo not given)", "outcome": "inactive"}
{"molecule": "O=c1[nH]c(=O)n(-c2ccc(Cl)cc2)c(O)c1C=Nc1ccc(S(=O)(=O)Nc2nccs2)cc1", "outcome": "inactive"}
{"molecule": "COC(=O)C1=C(c2cccc(OC)c2OC)C[C@@H]2CC[C@H]1N2C(=O)NC1CC1", "outcome": "inactive"}
{"molecule": "COc1ccc(-c2nn(CCC#N)cc2C(=O)Nc2cccc([N+](=O)[O-])c2)cc1OC", "outcome": "inactive"}
{"molecule": "COCC(=O)N1Cc2ccccc2-n2nncc2C1", "outcome": "inactive"}
{"molecule": "CCOc1ccc(CN2CCN(C(=O)Cc3ccccc3)CC2)cc1", "outcome": "inactive"}
{"molecule": "C[N+](C)(C)CCOC(=O)CBr", "outcome": "inactive"}
{"molecule": "Cc1ncc(CN2CCCC(C(=O)c3cccc(OC(C)C)c3)C2)s1", "note": "(stereo not given)", "outcome": "inactive"}
{"molecule": "Cc1cc(C(=O)NP(=O)(N2CCOCC2)N2CCOCC2)c(C)n1C1CC1", "outcome": "inactive"}
{"molecule": "CCOC(=O)c1ccc(N=Cc2c(O)n(-c3ccc(OC)cc3)c(=S)[nH]c2=O)cc1", "outcome": "inactive"}
{"molecule": "COc1ccccc1N1CCN(Cc2ccc(SC)cc2)CC1", "outcome": "inactive"}
{"molecule": "Cc1ccc(-n2c(O)c(C=NCCN3CCNCC3)c(=O)[nH]c2=S)cc1", "outcome": "inactive"}
{"molecule": "COc1ccccc1NC(=O)N1C[C@@H]2C[C@@H](C1)c1cccc(=O)n1C2", "outcome": "inactive"}
